The nature of assay [1]: inhibitors of TNFa-induced NFkB p65 translocation, primary screen, imaging, HUVEC, MLSMR starter and 10KST1 sets (AID 438;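 active = inhibition above 20% together with a positive visual image hit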;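 also: compound added about 3h40 before a 20 min TNFalpha stimulation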;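 as to inhibition: signal is the nuclear over cytoplasmic p65 intensity ratio per well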). To be noted: HUVEC TNFa-induced p65 nuclear translocation; cell count: measured here: nuclei count (cytotoxicity indicator), at 2.08 µM; inhibition: at 2 µM, stronger effect = higher value, 0% TNFa-plus-vehicle, 100% no-TNFa wells.
Assay [2] in a line: reduction of polyQ htt aggregates in cells – imaging, exon1htt(103Q)mCFP cells, high-content imaging, primary screen (AID 483;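 active = visual image review flags a hit and inhibition of aggregation exceeds 20%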;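 also: compound exposure lasted 3 days before fixation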;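 as to nuclei count: percent of the per-plate median nuclei count of sample wells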). Particulars: exon1htt(103Q)mCFP cell line, aggregate imaging, at 2 µM; inhibition of aggregation: stronger effect = higher value; nuclei count: measured here: cell count, toxicity.
Assay [3] can be described thus: endothelial E-selectin expression blockers – imaging, HUVEC, immunofluorescence, MLSMR starter and 10KST1 sets, primary screen (AID 487;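 active = visually confirmed hit in the image check and inhibition above 20%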;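 as to inhibition: signal is fraction of cell area covered by stained E-selectin grains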;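 as to nuclei count: 100% = median nuclei count of all wells on the same plate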). To be noted: HUVEC TNFalpha-induced E-selectin immunofluorescence imaging, at 2 µM; inhibition: stronger effect = higher value; nuclei count: measured here: cell number, toxicity.
Assay [4] in a line: Primary imaging screen for DUSP6 inhibitors that restore phospho-Erk in transfected HeLa cells, chemical complementation (AID 609;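 active = compounds giving at least 50% inhibition in the cell-based MKP-3 phosphatase rescue imaging test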;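 as to inhibition: phospho-Erk level distribution per well compared with pooled transfected vehicle control wells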). To be noted: HeLa MKP-3 transfected, phospho-Erk imaging KS statistic, at 10 µM, cells stimulated with TPA for 15 min.
Assay [5] addresses Dual specificity protein phosphatase 6 (Homo sapiens) (UniProt Q16828). The description is as above. Particulars: HeLa MKP-3 transfected, phospho-Erk imaging KS statistic; at 10 µM; stronger effect = higher value; cells stimulated with TPA for 15 min.
In assay [6] the target is Voltage-gated potassium channel subunit beta-2 (Rattus norvegicus) (UniProt P62483). Nature of the assay: inhibitors of rat Kvbeta2 reductase activity – biochemical, NADPH fluorescence, primary screen (AID 622;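 active = fluorescence slope higher than the sample average by over 3 SD, cut at about -0.22 in these data, passing the limit was not always enough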;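 also: slope of raw intensity against log time taken from 70 to 1610 s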). Particulars: recombinant KvBeta, 4-cyanobenzaldehyde reduction, at 10 µM, stronger effect = higher value.
Assay [7] shares this target. Briefly: enhancers of rat Kvbeta2 NADPH turnover – biochemical, NADPH fluorescence, primary screen (AID 623;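 active = NADPH fluorescence slope more negative than the mean of all samples by about 3 SD, 99.7% confidence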;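 also: fluorescence intensity change per second fitted from 20 to 320 s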). Particulars: Recombinant KvBeta, NADPH fluorescence decrease slope, 10 min; at 10 µM; stronger effect = lower value.
Assay [8] has as its target Alpha-2C adrenergic receptor (Homo sapiens) (UniProt P18825). Briefly: compounds altering alpha2C-coupled GIRK flux – cell-based, HEK293 alpha2C/GIRK1/2, thallium flux, primary screen (AID 624;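 active = fluorescence slope after compound addition differing from the mean of all screened samples at 99.7% confidence, in either direction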;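 also: slope of fluorescence ratio to pre-addition baseline per second over 15 to 24 s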). To be noted: thallium flux BTC fluorescence, at 10 µM, actives lie on both sides.
Assay [9] in a line: inhibitors of larval lipid processing in zebrafish, primary screen, whole organism, PED6 fluorescence, gall bladder and intestine (AID 686;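 active = a full or partial loss of lipid-probe fluorescence in the fish gall bladder, intestine or both, judged by eye; inactive = no fluorescence loss, or compound toxic to the fish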;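 also: larvae 5 to 7 days old with five fish per well; signal comes from phospholipase A2 cleavage of quenched PED6 carried via bile; overnight exposure to compound and PED6 before scoring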). To be noted: Zebrafish larvae PED6 lipid processing, fluorescence scoring; screened at 20 µM (by protocol).
Assay [10] can be described thus: loss of swimming-algae plug formation – whole organism, Chlamydomonas reinhardtii, WT vs cilia-less mutant, absorbance, 96-well, primary screen (AID 463189).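 Also: 0% = wild type cc124 cells in DMSO and 100% = ciliumless bld1 mutant cells.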 Particulars: Chlamydomonas reinhardtii gravitaxis, OD600 absorbance, 2 days; at 10 µM; stronger effect = higher value.
A short description of assay [11]: blockers of RIG-like receptor reporter activation – cell-based, Sendai virus stimulus, luciferase, 10K MLSCN set, TLR/RLR signaling modifier project, primary screen (AID 602276;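 active = inhibition at or above 50% at 10 µM; inactive = inhibition below 50%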;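 also: firefly luciferase from ISG56 promoter only with Renilla not read in this screen; 0% = Sendai virus plus DMSO and 100% = medium plus DMSO without virus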). Particulars: HEK293 RL24 IRF3 luciferase reporter, at 10 µM, stronger effect = higher value.
Assay [12] in a line: TLR3 IRF3 reporter activation blockers – cell-based, poly I:C stimulus, luciferase, 10K MLSCN set, primary screen (AID 602277;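 active = inhibition of the reporter signal at or above 50%; inactive = inhibition below 50%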). Particulars: HEK293-TLR3 RL24 IRF3 luciferase reporter, at 10 µM, stronger effect = higher value.
[13] abbreviates: measured here: cell density z-score.
Where [14] appears, read: measured here: nuclear c-Myc green intensity z-score.
Setting [15] is: measured here: nuclear pErk red intensity z-score, stronger effect = higher value.

The values that follow come from PubChem BioAssay.

“And” between values parts separate entries of the source, which are not always exact repeats. Identical values can stand only once. The source made the active and inactive calls.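 The calls were made as follows, unless noted: active = inhibition at or above 50% relative to wild type and mutant plate controls; inactive = inhibition below 50%.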

Sequence of Dual specificity protein phosphatase 6 (Homo sapiens) (Q16828 whole entry, looked up): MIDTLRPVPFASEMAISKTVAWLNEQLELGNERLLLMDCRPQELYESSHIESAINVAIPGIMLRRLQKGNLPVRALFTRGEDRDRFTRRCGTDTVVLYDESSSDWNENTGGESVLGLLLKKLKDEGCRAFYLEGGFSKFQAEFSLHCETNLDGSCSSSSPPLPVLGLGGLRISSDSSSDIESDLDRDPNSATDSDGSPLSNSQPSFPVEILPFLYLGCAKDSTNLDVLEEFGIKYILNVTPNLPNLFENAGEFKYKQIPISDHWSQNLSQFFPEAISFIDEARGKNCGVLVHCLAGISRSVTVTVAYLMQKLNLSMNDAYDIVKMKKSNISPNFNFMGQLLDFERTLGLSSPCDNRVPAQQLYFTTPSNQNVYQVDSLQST
Sequence of Alpha-2C adrenergic receptor (Homo sapiens) (P18825 whole entry, looked up): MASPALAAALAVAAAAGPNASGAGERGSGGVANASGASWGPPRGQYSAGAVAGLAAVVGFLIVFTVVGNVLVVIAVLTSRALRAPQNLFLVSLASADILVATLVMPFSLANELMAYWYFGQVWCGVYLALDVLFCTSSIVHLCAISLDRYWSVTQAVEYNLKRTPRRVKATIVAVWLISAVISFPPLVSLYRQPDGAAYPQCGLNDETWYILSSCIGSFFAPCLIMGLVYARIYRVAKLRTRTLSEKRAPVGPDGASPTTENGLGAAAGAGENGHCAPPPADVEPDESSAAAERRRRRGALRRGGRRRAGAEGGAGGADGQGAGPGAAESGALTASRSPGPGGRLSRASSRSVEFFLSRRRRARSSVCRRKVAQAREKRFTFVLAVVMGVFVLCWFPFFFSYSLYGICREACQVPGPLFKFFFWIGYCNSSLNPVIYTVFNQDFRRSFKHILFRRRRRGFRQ
Sequence of Voltage-gated potassium channel subunit beta-2 (Rattus norvegicus) (P62483 whole entry, looked up): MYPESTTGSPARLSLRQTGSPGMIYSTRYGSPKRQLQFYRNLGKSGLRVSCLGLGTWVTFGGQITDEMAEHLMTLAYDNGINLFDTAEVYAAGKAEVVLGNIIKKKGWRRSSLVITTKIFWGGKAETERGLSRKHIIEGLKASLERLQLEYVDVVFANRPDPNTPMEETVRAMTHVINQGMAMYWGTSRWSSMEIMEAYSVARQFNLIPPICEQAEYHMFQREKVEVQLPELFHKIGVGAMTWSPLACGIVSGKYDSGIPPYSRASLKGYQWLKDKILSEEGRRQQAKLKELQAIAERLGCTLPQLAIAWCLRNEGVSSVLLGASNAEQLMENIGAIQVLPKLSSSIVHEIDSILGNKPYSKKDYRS

One may read the inhibition as the drop in the measured response relative to a control, in per cent. As to `Oc1ccc(/C=C/c2cc(O)cc(O)c2)cc1`, in assay [1], the cell count amounted to 597. The inhibition in assay [1] is 2.2% (inactive); in assay [3], -78% (inactive); in assay [5], 14.6% (inactive); in assay [10], 3.52% (inactive) and 10.8% (inactive); in assay [11], -39.2% (inactive); in [12] it was -231% (inactive). Further, in [2], the inhibition of aggregation was 6% (inactive). Further, the values for the nuclei count in [2] and in assay [3] were 98.6% and 118%, respectively. The z-score is -1.5 in assay [4] (setting [13]), -0.867 in assay [4] (setting [14]) and 1.21 in assay [4] (setting [15]). Also, the fluorescence slope in assay [6] is -0.411 (inactive). Besides, the NADPH fluorescence slope in assay [7] was -0.000101 (inactive). Also, the slope in assay [8] was 0.00434 (inactive). Besides, the molecule was called inactive in [9].

With `CCCCN1C[C@H](O)[C@@H](O)[C@H](O)[C@H]1CO`, the cell count in assay [1] amounted to 594. Moreover, the inhibition in assay [1] is -9.5% (inactive); in assay [3] it was -34.3% (inactive); in [5], 15.3% (inactive); in assay [10], 22.3% (inactive); in [11] it was 14% (inactive); in assay [12], 19.6% (inactive). For the same molecule, in assay [2], the inhibition of aggregation is -4.6% (inactive). Also, the nuclei count in assay [2] was 109%; in assay [3], 129%. The z-score is 0.947 in assay [4] (setting [13]), -0.313 in [4] (setting [14]) and 0.0804 in [4] (setting [15]). The fluorescence slope in [6] was -0.473 (inactive). The NADPH fluorescence slope in [7] was 1.5e-05 (inactive). The slope in [8] was 0.00474 (inactive). Moreover, in assay [9], the molecule was called inactive.

Regarding `COc1ccc(/C=C(/C#N)c2cccnc2)cc1OC`, in assay [1], the cell count was found to be 515. For the same molecule, the inhibition is 4.6% (inactive) in assay [1]; -17.2% (inactive) in assay [3]; 1.48% (inactive) in assay [5]; -22% (inactive) in assay [10]; 6.71% (inactive) in assay [11]; -45.5% (inactive) in [12]. Moreover, the inhibition of aggregation in [2] was 17.7% (inactive). The nuclei count stood at 82.3% in assay [2] and 112% in assay [3]. The values for the z-score in assay [4] (setting [13]), in assay [4] (setting [14]) and in assay [4] (setting [15]) were 0.571, -1.05 and -1.32, respectively. Further, in [6], the fluorescence slope was -0.499 (inactive). The NADPH fluorescence slope in [7] was -4.4e-05 (inactive). The slope in assay [8] is 0.00455 (inactive). Moreover, the result in assay [9] was inactive.

Consider `O=C(NCc1ccco1)c1cnn2c(C(F)(F)F)cc(-c3ccco3)nc12`, for which the cell count in assay [1] was 480. For the same molecule, the inhibition in assay [1] was -4.4% (inactive); in assay [3] it was -34.8% (inactive); in [5], 11.3% (inactive); in assay [10] it was -15.7% (inactive); in assay [11], 16% (inactive); in assay [12] it was 24.8% (inactive). In addition, in assay [2], the inhibition of aggregation was -12.5% (inactive). The figures for the nuclei count in assay [2] and in [3] were 95.1% and 118%, respectively. Also, the z-score was -0.634 in [4] (setting [13]), 0.493 in [4] (setting [14]) and -1.31 in assay [4] (setting [15]). In addition, the fluorescence slope in assay [6] was -0.421 (inactive). Further, the NADPH fluorescence slope in assay [7] is -6.2e-05 (inactive). In assay [8], the slope was 0.00539 (inactive). Moreover, the molecule was classed as inactive in [9].

Take `CCOC(=O)CSC1=C(C#N)C(=O)NC2(CCCCC2)S1`: the cell count in [1] came out at 580. Also, the inhibition in [1] is -10.9% (inactive); in assay [3], -43.8% (inactive); in assay [5], -7.86% (inactive); in assay [10], -1.64% (inactive); in assay [11], 8.53% (inactive); in [12], 100% (active). Also, the inhibition of aggregation in assay [2] is -5.9% (inactive). Further, the nuclei count amounted to 108% in [2] and 131% in assay [3]. Further, the z-score is -1.03 in assay [4] (setting [13]), 0.989 in assay [4] (setting [14]) and 0.0798 in assay [4] (setting [15]). The fluorescence slope in [6] was -0.497 (inactive). Further, in assay [7], the NADPH fluorescence slope is -4.9e-05 (inactive). Besides, the slope in assay [8] is 0.00597 (inactive). Further, the molecule was called inactive in assay [9].

Consider `Cn1c([N+](=O)[O-])cnc1COC(N)=O`, for which the cell count in assay [1] was found to be 663. In addition, the inhibition in assay [1] was -2.1% (inactive); in assay [3], -73.8% (inactive); in assay [5] it was 1.48% (inactive); in [10], 15.2% (inactive); in assay [11], 16.7% (inactive); in [12] it was 40.5% (inactive). Further, the inhibition of aggregation in [2] was 6.9% (inactive). Further, the nuclei count in assay [2] came out at 97.8%; in [3], 138%. The z-score stood at 0.12 in [4] (setting [13]), 0.491 in assay [4] (setting [14]) and 1.01 in assay [4] (setting [15]). The fluorescence slope in [6] is -0.492 (inactive). Also, the NADPH fluorescence slope in [7] was -3.9e-05 (inactive). In addition, the slope in assay [8] was 0.00486 (inactive). In [9], the molecule was called inactive.

Consider `O=c1oc2cc(O)ccc2c2oc3cc(O)ccc3c12`, for which the cell count in assay [1] is 610. Also, the inhibition in assay [1] was 3.6% (inactive); in assay [3], -22% (inactive); in assay [5], 25.7% (inactive); in assay [10], 6.48% (inactive); in assay [11], 12.4% (inactive); in [12] it was 41.2% (inactive). In addition, the inhibition of aggregation in assay [2] was 11.2% (inactive). Moreover, the nuclei count amounted to 78.7% in assay [2] and 112% in assay [3]. For the same molecule, the values for the z-score in assay [4] (setting [13]), in [4] (setting [14]) and in [4] (setting [15]) were 0.528, 1.66 and -1.32, respectively. The fluorescence slope in [6] was -0.398 (inactive). In [7], the NADPH fluorescence slope was -1e-05 (inactive). In addition, in [8], the slope was 0.00469 (inactive). Further, the molecule was classed as inactive in assay [9].

For `CC(COc1ccccc1)NC(C)C(O)c1ccc(O)cc1` (stereo not given), in [1], the cell count was determined as 534. Besides, the inhibition in assay [1] is -7.4% (inactive); in assay [3] it was -135% (inactive); in assay [5] it was -12.3% (inactive); in assay [10], -3.83% (inactive); in assay [11], -5.16% (inactive); in [12], -30% (inactive). In addition, in [2], the inhibition of aggregation was -13.1% (inactive). Moreover, the nuclei count in assay [2] worked out at 100%; in assay [3], 121%. Besides, the z-score in assay [4] (setting [13]) is -1.06; in [4] (setting [14]), -0.532; in assay [4] (setting [15]) it was 0.827. The fluorescence slope in [6] was -0.54 (inactive). The NADPH fluorescence slope in assay [7] is 4.6e-06 (inactive). The slope in assay [8] was 0.00639 (inactive). The result in [9] was inactive.

With `CN1CCCN(C(c2ccccc2)c2ccc(Cl)cc2)CC1` (stereo not given), the cell count in [1] came to 564. The inhibition was 5.7% (inactive) in assay [1]; -6.3% (inactive) in assay [3]; -5.24% (inactive) in [5]; 43% (inactive) in assay [10]; -26.9% (inactive) in assay [11]; 68.6% (active) in assay [12]. Besides, the inhibition of aggregation in [2] was -11.5% (inactive). The results for the nuclei count in [2] and in assay [3] were 103% and 120%, respectively. The z-score in assay [4] (setting [13]) is 0.561; in assay [4] (setting [14]) it was -0.226; in assay [4] (setting [15]), 0.2. The fluorescence slope in assay [6] is -0.519 (inactive). Besides, in assay [7], the NADPH fluorescence slope was -1.7e-06 (inactive). The slope in assay [8] is 0.00369 (inactive). In addition, the result in [9] was inactive.

Consider `CC1CNCCN1S(=O)(=O)c1cccc2cnccc12` (stereo not given), for which, in assay [1], the cell count is 695. In addition, the inhibition in assay [1] is -8.2% (inactive); in assay [3] it was -58.8% (inactive); in assay [5] it was 15.3% (inactive); in [10], 0.228% (inactive) and 8.92% (inactive) and 17.2% (inactive); in [11], 15.5% (inactive); in [12] it was 43% (inactive). The inhibition of aggregation in [2] is 13% (inactive). In addition, the values for the nuclei count in [2] and in [3] were 109% and 129%, respectively. Besides, the z-score in [4] (setting [13]) is -0.528; in assay [4] (setting [14]) it was 0.0835; in assay [4] (setting [15]), -0.173. Further, the fluorescence slope in assay [6] was -0.449 (inactive). In addition, the NADPH fluorescence slope in [7] is -4.6e-05 (inactive). The slope in [8] is 0.00348 (inactive). Besides, in assay [9], the result was inactive.
